CTSL1 counter: counter-screen for PFM18AAP inhibitors: inhibitors of F. hepatica cathepsin L1; inhibition, % at 5.96 µM; recombinant F. hepatica cathepsin L1, Z-Leu-Arg-MCA fluorescence; 300,000 compounds, 0.49% hits;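 active means inhibition above the mean of all tested compounds plus 3 SD, set per screening campaign, cut at about 17% in these data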;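 further: 0% = plate median of test compound wells and 100% = 1 µM Z-Phe-Ala-diazomethylketone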
HDAC3 inhib: inhibitors of human histone deacetylase 3; inhibition, % at 8.3 µM; O15379; 320,000 compounds, 0.15% hits; recombinant HDAC3, fluorogenic peptide/trypsin coupled, fluorescence; in the data active means inhibition above about 26%, passing the limit was not always enough; inconclusive means no clear call, values can overlap the other calls
LANA-H2A inh: blocks KSHV LANA binding to histone H2A/H2B; 320,000 compounds, 0.6% hits; cell-free LANA-H2A/H2B peptide, fluorescence polarization; inhibition, % (test concentration not listed); in the data active means inhibition mostly above about 10%, no sharp cut-off; inactive means mostly below about 6.7%
HTR2A ag: activates the mouse 5-HT2A serotonin receptor; P35363; CHO-K1 mHTR2A beta-arrestin complementation, luminescence; percent of 30 µM serotonin response; activation, % at 7.6 µM; 360,000 compounds, 0.66% hits; AID 624169;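 active means activation above a run cutoff, the mean activation of all tested compounds plus 3 SD, cut at about 14% in these data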;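 further: 0% = plate median of compound wells and 100% = 30 µM serotonin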
* = called active by the depositor; u = inconclusive; x = no result shown; + = active, no number. Compounds with a hit are over-represented: about 1.7% of the library has one in this group of screens.

SMILES	CTSL1 counter	HDAC3 inhib	LANA-H2A inh	HTR2A ag
COc1ccc(C(C)NC(=O)C2CCN(CCCc3ccccc3)CC2)cc1OC (configuration not stated)	x	x	x	1
C=CCC[C@@H](Cc1ccc(F)cc1)C(=O)OC[C@@H](Cc1c[nH]c2ccccc12)NC(=O)[C@H](CC=C)CC(=O)N(CCO)Cc1ccccc1	x	51*	2	-3
O=C1C(Cl)=C(N2CCCC2)C(=O)N1c1ccc(F)cc1	29*	9	2	2
CCN(CC)C(=O)c1ncn2c1c(=O)[nH]c1ccccc12	x	x	x	3
CC(C)[C@H](NC(=O)OC(C)(C)C)c1nnc(S(=O)(=O)Cc2c(F)cccc2Cl)o1	41*	8	-1	-4
Nc1cc(OC(=O)c2ccco2)nn1S(=O)(=O)c1ccc(F)cc1	-29	85*	0	4
O=C1c2ccccc2C(=O)c2[nH]cnc21	x	10	2	1
COc1ccc(CC2(CO)CCN(C/C=C/c3ccccc3OC)CC2)cc1	-1	-1	-5	7
CS(=O)(=O)C1=NSC2=NC(=O)/C(=C\c3cccn3-c3ccc(Cl)cc3)C(=N)N21	1	0	48*	9
CCC(=O)Oc1oc(-c2ccccc2)nc1C=Nc1ccc(C)cc1	26*	12	0	2
COCCCC1CCN(C(=O)C2CCC(=O)N(CC3CCCCC3)C2)CC1 (configuration not stated)	x	3	9	4
CC[C@]12c3[nH]c4ccc(Cl)cc4c3CCN1C(=O)[C@@H](CC(=O)NCCCN(C)C)C[C@@H]2C(=O)N1CCN(C(=O)c2ccco2)CC1	x	x	x	3
Cc1onc(-c2ccccc2Cl)c1C(=O)Nc1sc2c(c1C#N)CCC2	1	6	-1	0
CCS(=O)(=O)c1ccc(O)c(NC(=O)CC2(CC(=O)O)CCCC2)c1	-4	4	3	7
CC(Oc1ccc(Cl)cc1)C(=O)Nc1ccc(S(=O)(=O)Nc2nccs2)cc1 (configuration not stated)	1	3	3	5
CCCc1cc(=O)n2[nH]c(C)c(-c3ccc(OC)cc3)c2n1	-1	-2	4	-1
O=C(CSc1ccccc1)NCC1(N2CCCCC2)CCCCC1	60*	3	-3	-3
CCOC(=O)c1sc(NC(=O)c2ccncc2)c(C#N)c1C	19*	x	x	-1
O=C(Nc1ccc2c(c1)OCO2)C1Cc2c(-c3ccc(Cl)cc3)ccnc2O1 (configuration not stated)	x	x	x	2
Cc1ccc2nc(-c3ccc(C#N)cc3)c(Cc3cccc(Cl)c3)n2c1	x	x	x	-8
COc1ccc(C2=Nn3c(nnc3-c3ccccn3)SC2)cc1	9	8	1	-1
CNC(=O)CSc1nnc(NC(=O)C2CC(=O)N(c3ccccc3OC)C2)s1 (configuration not stated)	0	5	0	6
CCOC(=O)N1CCN(C(=O)c2nn(C)c3c2CSc2ccccc2-3)CC1	-1	11	-1	3
CCN(CC)CCN(C(=O)c1ccc(S(=O)(=O)N(C)C2CCCCC2)cc1)c1nc2ccc(OC)cc2s1	-2	-2	108*	-1
CC1(C2CCC3(C)OC3C2)CO1 (configuration not stated)	x	x	x	7
SMILES	CTSL1 counter	HDAC3 inhib	LANA-H2A inh	HTR2A ag
CCCCOC(=O)CSc1nc2c(c(=O)[nH]c(=O)n2C)n1C/C=C(\C)Cl	4	1	12*	6
CCN(C(=O)CSc1nc2ccccc2o1)C1CCS(=O)(=O)C1 (configuration not stated)	-6	u	-1	3
Cc1cc(O)c(C(=O)/C=C/c2ccccc2O)c(=O)o1	x	3	158*	-1
N#CC1(NC(=O)COC(=O)c2nc(Cl)c(Cl)c(N)c2Cl)CCCCC1	-18	2	14*	8
O=C(Oc1ccc2ccc(=O)oc2c1)c1cccs1	-7	30*	5	4
C1=C\CCC2(OCCO2)C2(CC/1)OCCO2	x	x	x	2
Cc1ccc(C(=O)O/N=C(\N)c2cccc([N+](=O)[O-])c2)cc1	-2	6	-2	-5
O=C(c1cccs1)N(Cc1ccc(Cl)cc1)C1CCS(=O)(=O)C1 (configuration not stated)	-1	1	-5	-1
COc1ccc(S(=O)(=O)NCC(c2cccnc2)N2CCN(c3ccccc3)CC2)cc1C (configuration not stated)	5	-3	1	4
CC(C)C[C@H](NC(=O)OC(C)(C)C)C(=O)N[C@@H](CO)[C@H](O)[C@@H]1C[C@@H]1C(=O)N1CCCC1	45*	-4	0	8
Clc1cccc(CN2CCCCCC2)c1Cl	-1	-14	-6	2
Cc1ccc2nc3c(cc(C(=O)NCc4ccco4)c(=N)n3Cc3ccco3)c(=O)n2c1	19*	-18	3	-3

Screens (PubChem)
